For 23 compounds, Potency results are on record in PubChem BioAssay (NCATS).

Records with an inconclusive call do not appear. Active and inactive are the calls of the source. Calls come from the whole dose curve; as a rule, active = well fitted curve in the direction sought with a large enough effect; inconclusive = small, poorly fitted or top-dose-only effect, or another doubt; inactive = no such curve, though single readings can be large; an effect the other way counts as inactive or inconclusive.

A short description of test [1]: qHTS of pediatric cancer cell lines to identify multiple opportunities for drug repurposing: Primary screen for LAN-5 cells (AID 1347100). Note: potency is the fitted concentration of half-maximal effect. In outline:
(§1)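 Cells (500-1,000/well) in growth media were settled 5 h at 37 degrees C, then given compounds for 48 h. Viability was read as CellTiter-Glo luminescence. Primary runs used MIPE at 11 points (0.78 nM-46 µM) and NPC at 8 points (0.59 nM-46 µM); follow-ups used 11 points.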
(In general: Quantitative high-throughput screening tests each substance at several concentrations.)

The nature of test [2]: qHTS of pediatric cancer cell lines to identify multiple opportunities for drug repurposing: Primary screen for Rh18 cells (AID 1347102). Note: nearly all actives have a fitted effect of over 65% in size. Note: potency is the fitted concentration of half-maximal effect. In outline: as §1
Test [3] can be described thus: qHTS of pediatric cancer cell lines to identify multiple opportunities for drug repurposing: Primary screen for RD cells (AID 1347104). Note: nearly all actives have a fitted effect of over 55% in size. Note: potency is the fitted concentration of half-maximal effect. In outline: (§2)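 Viability was measured as metabolically active cells after 48 hours of treatment, read by CellTiter-Glo luminescence. Compounds were tested at multiple final concentrations, giving concentration-response curves.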
Test [4] can be described thus: qHTS of pediatric cancer cell lines to identify multiple opportunities for drug repurposing: Primary screen for MG 63 (6-TG R) cells (AID 1347105). Note: nearly all actives have a fitted effect of over 50% in size. Note: potency is the fitted concentration of half-maximal effect. In a few lines:
as §2

Test [5] in a line: qHTS of pediatric cancer cell lines to identify multiple opportunities for drug repurposing: Primary screen for control Hh wild type fibroblast cells (AID 1347106). Note: nearly all actives have a fitted effect of over 55% in size. Note: potency is the fitted concentration of half-maximal effect. In outline:
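Viability after 48 h compound treatment at 37C, 500-1,000 cells/well, read as ATP luminescence with CellTiter-Glo. Primary screens used 11-point (MIPE, 0.78 nM-46 µM) or 8-point (NPC, 0.59 nM-46 µM) final concentrations; follow-up screens used 11-point dilutions.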

A short description of test [6]: qHTS of pediatric cancer cell lines to identify multiple opportunities for drug repurposing: Primary screen for Rh30 cells (AID 1347107). Note: nearly all actives have a fitted effect of over 75% in size. Note: potency is the fitted concentration of half-maximal effect. In outline:
as §1

Test [7] in a line: qHTS of pediatric cancer cell lines to identify multiple opportunities for drug repurposing: Primary screen for Rh41 cells (AID 1347108). Note: nearly all actives have a fitted effect of over 70% in size. Note: potency is the fitted concentration of half-maximal effect. In a few lines:
as §2

Test [8] in a line: qHTS of pediatric cancer cell lines to identify multiple opportunities for drug repurposing: Primary screen for OHS-50 cells (AID 1347103). Note: nearly all actives have a fitted effect of over 40% in size. Note: potency is the fitted concentration of half-maximal effect. In a few lines:
(§3)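 Cells (500-1,000/well) rested 5 h, then received compounds for 48 h; metabolically active cells were measured by CellTiter-Glo luminescence. Final concentrations spanned up to 46 µM (MIPE, 11-point) or 0.59 nM-46 µM (NPC, 8-point) in primary screens, 11-point in follow-ups.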

Test [9] can be described thus: qHTS of pediatric cancer cell lines to identify multiple opportunities for drug repurposing: Primary screen for BT-12 cells (AID 1347101). Note: nearly all actives have a fitted effect of over 25% in size. In outline: as §3
Test [10] is described as follows: qHTS of pediatric cancer cell lines to identify multiple opportunities for drug repurposing: Confirmatory screen for NB1643 cells (AID 1347109). Note: nearly all actives have a fitted effect of over 45% in size. Note: potency is the fitted concentration of half-maximal effect. In a few lines: as §1
Test [11] can be described thus: qHTS of pediatric cancer cell lines to identify multiple opportunities for drug repurposing: Confirmatory screen for A673 cells (AID 1347110).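 Note: cells exposed to compound for 48 h before the viability read; nearly all actives have a fitted effect of over 65% in size.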 Note: potency is the fitted concentration of half-maximal effect. In outline:
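Forty-eight-hour viability assay. Follow-up compounds ran at 11-point dilutions; positive control bortezomib at 2.3 uM final, neutral control DMSO.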

Test [12] is described as follows: qHTS of pediatric cancer cell lines to identify multiple opportunities for drug repurposing: Confirmatory screen for SK-N-MC cells (AID 1347111).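 Note: cells exposed to compound for 48 h before the readout; nearly all actives have a fitted effect of over 70% in size.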 Note: potency is the fitted concentration of half-maximal effect. In outline:
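Metabolically active cells were quantified by ATP-dependent luminescence (CellTiter-Glo, 15 min at room temperature) following 48 h treatment. Cells had been plated at 500-1,000 per well and settled for 5 h beforehand.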

A short description of test [13]: qHTS of pediatric cancer cell lines to identify multiple opportunities for drug repurposing: Confirmatory screen for LAN-5 cells (AID 1347113). Note: nearly all actives have a fitted effect of over 65% in size. Note: potency is the fitted concentration of half-maximal effect. In a few lines:
as §1

The nature of test [14]: qHTS of pediatric cancer cell lines to identify multiple opportunities for drug repurposing: Confirmatory screen for DAOY cells (AID 1347114). Note: nearly all actives have a fitted effect of over 65% in size. Note: potency is the fitted concentration of half-maximal effect. In outline:
(§4)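 Viability measured as metabolically active cells via CellTiter-Glo luminescence following 48 hours of compound exposure, 11-point dilutions in confirmatory testing. 500-1,000 cells/well plated 5 hours before dosing; controls were DMSO and 2.3 µM bortezomib.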

Test [15] can be described thus: qHTS of pediatric cancer cell lines to identify multiple opportunities for drug repurposing: Confirmatory screen for SJ-GBM2 cells (AID 1347116). Note: nearly all actives have a fitted effect of over 60% in size. Note: potency is the fitted concentration of half-maximal effect. In a few lines:
as §4

Test [16] can be described thus: qHTS of pediatric cancer cell lines to identify multiple opportunities for drug repurposing: Confirmatory screen for BT-37 cells (AID 1347117). Note: nearly all actives have a fitted effect of over 55% in size. Note: potency is the fitted concentration of half-maximal effect. In a few lines:
as §1

The nature of test [17]: qHTS of pediatric cancer cell lines to identify multiple opportunities for drug repurposing: Confirmatory screen for TC32 cells (AID 1347118). In outline:
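Luminescent CellTiter-Glo read-out of metabolically active TC32 cells after 48 h compound exposure. Primary: MIPE 11-point, 0.78 nM–46 µM; NPC 8-point, 0.59 nM–46 µM. Confirmatory: 11-point dilutions.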

Test [18] can be described thus: qHTS of pediatric cancer cell lines to identify multiple opportunities for drug repurposing: Confirmatory screen for control Hh wild type fibroblast cells (AID 1347121). Note: potency is the fitted concentration of half-maximal effect; nearly all actives have a fitted effect of over 70% in size. In outline: as §1
The nature of test [19]: qHTS of pediatric cancer cell lines to identify multiple opportunities for drug repurposing: Confirmatory screen for U-2 OS cells (AID 1347122). Note: nearly all actives have a fitted effect of over 65% in size. Note: potency is the fitted concentration of half-maximal effect. In outline:
as §1

The nature of test [20]: qHTS of pediatric cancer cell lines to identify multiple opportunities for drug repurposing: Confirmatory screen for BT-12 cells (AID 1347112). Note: nearly all actives have a fitted effect of over 55% in size. In outline: as §1

`CO[C@@H](C(=O)N1Cc2[nH]nc(NC(=O)c3ccc(N4CCN(C)CC4)cc3)c2C1)c1ccccc1`: the Potency was 0.0372 µM (active) in test [1]; 0.935 µM (active) in [2]; 5.26 µM (active) in test [3]; 1.48 µM (active) in test [4]; 9.35 µM (active) in test [5]; 0.469 µM (active) in test [7]. Besides, the Potency entry in test [6] was “inactive”.

Consider `O=C(O)CCc1nc(-c2ccccc2)c(-c2ccccc2)o1`, for which the Potency entry in test [1], in test [8], in test [3], in test [4], in test [5] and in test [6] was “inactive” in each case. Also, in test [7], the Potency entry is “inactive”.

`Cc1ccc(F)c(NC(=O)Nc2ccc(-c3cccc4[nH]nc(N)c34)cc2)c1`: the Potency in test [1] is 20.9 µM (active); in test [8] it was 27.3 µM (active). Moreover, the Potency entry in [4], in test [5] and in [6] was “inactive” each time.

Turning to `O=C1NC(=O)C(=Cc2cccc(C(F)(F)F)c2)S1`, the Potency entry in [1], in [2], in [3] and in test [4] was “inactive” each time. The Potency in [7] is 23.5 µM (active).

Take `CN1CCN(CCOc2cc(OC3CCOCC3)c3c(Nc4c(Cl)ccc5c4OCO5)ncnc3c2)CC1`: the Potency in [1] was 18.7 µM (active); in [8], 17.2 µM (active); in [3] it was 20.9 µM (active). In addition, in test [5], the Potency result is “inactive”.

For `CS(=O)(=O)N(Cc1ccco1)CC(O)Cn1c2ccccc2c2ccccc21` (configuration not stated), the Potency entry in [1], in test [2], in test [4] and in test [5] was “inactive” each time.

For the compound `CN1[C@@H]2CCC[C@@H]1CC(NC(=O)c1nn(C)c3ccccc13)C2` (some centres not stated), the Potency result in [9], in test [2], in test [8], in test [3], in test [4] and in test [5] was “inactive” each time. The Potency entry in [6] is “inactive”.

On to `O=C(O)C(O)Cc1ccc(O)c(O)c1` (configuration not stated), for which the Potency result in [9], in test [2], in [8], in test [3], in [4] and in test [5] was “inactive” in each case. In test [6], the Potency result is “inactive”.

Regarding `COc1cc(N2CCC(N3CCN(C)CC3)CC2)ccc1Nc1ncc(Cl)c(Nc2ccccc2S(=O)(=O)C(C)C)n1`, the Potency is 0.001 µM (active) in [1]; 29.6 µM (active) in [5]; 1.05 µM (active) in [6]; 1.04 µM (active) in test [10]; 3.29 µM (active) in test [11]; 0.657 µM (active) in test [12]. The Potency in test [13] was 0.185 µM (active); in [14], 16.5 µM (active); in test [15], 23.3 µM (active); in test [16], 14.7 µM (active); in [17] it was 1.85 µM (active); in test [18], 20.8 µM (active). Further, the Potency in [19] was 0.465 µM (active).

`O=C(N[C@@H](c1ccccc1)[C@@H]1CCCCN1)c1cccc(C(F)(F)F)c1Cl`: the Potency in test [1] is 18.7 µM (active). The Potency entry in test [2], in test [4], in test [5] and in [6] was “inactive” throughout.

In the case of `COc1cccc([C@@H](C)NCCCc2ccccc2Cl)c1`, the Potency entry in [1], in [8], in test [3] and in test [6] was “inactive” each time.

`COc1ccc(-c2cc(=O)c3c(O)cc(O)cc3o2)cc1O`: the Potency in test [1] is 7.43 µM (active). Also, the Potency result in test [4], in test [5] and in test [6] was “inactive” in each case.

Turning to `NC1CCC(Nc2nc(Nc3ccc(C(=O)N4CCCCC4)cc3)c3ncn(-c4cccc(F)c4)c3n2)CC1` (configuration not stated), the Potency result in test [9], in test [2], in [8], in test [3], in [4] and in [5] was “inactive” in each case. Besides, in test [6], the Potency result is “inactive”.

With `COCCCCC(=NOCCN)c1ccc(C(F)(F)F)cc1`, the Potency result in [1], in test [2] and in [5] was “inactive” each time. Further, the Potency in test [3] was 33.2 µM (active); in [6] it was 23.5 µM (active).

Turning to `Cc1ccn(-c2ccc(-c3ncco3)cc2)c(=O)c1-c1ccc2nc(N)ncc2c1`, the Potency entry in [1], in test [5], in test [6] and in test [7] was “inactive” in each case. Also, the Potency in test [8] was 2.73 µM (active).

As for `O=C(O)C=Cc1ccc(O)c(O)c1`, the results for the Potency in test [1], in [3] and in test [6] were 3.72 µM (active), 33.2 µM (active) and 23.5 µM (active), respectively. For the same compound, the Potency result in [2], in test [4] and in test [5] was “inactive” throughout.

`CC(C)C(=O)Nc1ncc(-c2cc(C(F)F)nn2-c2c(Cl)cccc2Cl)s1`: the values for the Potency in test [1] and in test [8] were 23.5 µM (active) and 27.3 µM (active), respectively. In addition, in test [6], the Potency result is “inactive”.

Turning to `CC(C)OC(=O)C(C)(C)Oc1ccc(C(=O)c2ccc(Cl)cc2)cc1`, the Potency result in [1], in test [2], in test [3], in [4], in test [5] and in test [6] was “inactive” in each case.

Consider `Cc1ccc(Nc2cc(-c3cccc(N4C(=O)c5ccccc5C4=O)c3)ncn2)cc1NS(C)(=O)=O`, for which the Potency in [1] is 23.5 µM (active). Moreover, the Potency entry in [2], in test [4] and in test [5] was “inactive” in each case.

As to `CCC(CC)[C@H](NC(C)=O)[C@@H]1[C@H](O)[C@@H](C(=O)O)C[C@@H]1N=C(N)N`, the Potency result in test [9], in [2], in test [8], in test [3], in [4] and in test [5] was “inactive” in each case. The Potency entry in test [6] and in test [7] was “inactive” each time.

In the case of `CC1(C)O[C@H]2C[C@@H]3[C@H]4CCC5=CC(=O)C=C[C@]5(C)[C@@]4(F)[C@@H](O)C[C@]3(C)[C@]2(C(=O)CO)O1`, the Potency in test [1] is 7.43 µM (active). The Potency result in test [2], in test [3], in test [4], in [5], in test [6] and in [7] was “inactive” each time. The Potency entry in test [10], in test [11], in [12], in [20], in test [13] and in [14] was “inactive” each time. Also, the Potency entry in test [15], in test [16] and in test [19] was “inactive” in each case.

`CC(C)NCC(O)COc1cccc2[nH]ccc12` (configuration not stated): the Potency entry in test [9], in [2], in test [8], in test [3], in [4] and in [5] was “inactive” in each case. The Potency entry in test [6] was “inactive”.

For the compound `C[C@]12CC[C@@H]3c4ccc(O)cc4C[C@@H](CCCCCCCCCS(=O)CCCC(F)(F)C(F)(F)F)[C@H]3[C@H]1CC[C@H]2O` (some centres not stated), the Potency result in [1], in test [4] and in [5] was “inactive” each time.
